In the OligoGym collection one finds sensor-assay potency score (higher = more potent) data, which are given here for 24 sequences.
Further: reference of the scale not given here.

The target of the first assay is COPS8. Nature of the assay: pooled miR-30 sensor sort-seq; sequence = guide strand. The conditions noted are these: shRNA.
TTGCAGATTTTATAGCAGGTGG yielded a sensor-assay potency score (higher = more potent) of -0.905.

Sequence TAGAAGCTGACCATACACTGGG yielded a sensor-assay potency score (higher = more potent) of 0.625.

Regarding TATGGAGCAAATATAAAGCTAG, the sensor-assay potency score (higher = more potent) is -0.121.

The sequence TATTTTATCACATAGTAAGGAA showed a sensor-assay potency score (higher = more potent) of -0.329.

For the sequence TTGATGGTTGTATAGATCCCAG, the sensor-assay potency score (higher = more potent) is -1.45.

The sequence TTACATTTCTACGTTTGTCAGT yielded a sensor-assay potency score (higher = more potent) of -0.228.

On to ATTCTTTGTCCTACTGACCAAA, for which the sensor-assay potency score (higher = more potent) was -1.48.

TTTTTGAAACTAAAGGCGCTTT registered a sensor-assay potency score (higher = more potent) of -0.00727.

Turning to TTCTTTTCCAAAGATATCTTGC, the sensor-assay potency score (higher = more potent) is -0.431.

On to TTTCTGGGCAGAACCATTCTTG, for which the sensor-assay potency score (higher = more potent) was -0.632.

The sequence TTGTTGCATCTCTAAGTGCTTC yielded a sensor-assay potency score (higher = more potent) of -1.16.

TTTTCCAAAGATATCTTGCATT displayed a sensor-assay potency score (higher = more potent) of -0.738.

The next assay has as its target COQ3. The assay is described as above. The conditions noted are these: shRNA.
TAGAGCATTCCTACCACTGTTT: the sensor-assay potency score (higher = more potent) is -0.0231.

As to TTAATGTTCTCATCCACAGGGT, the sensor-assay potency score (higher = more potent) came to 0.284.

In turn, TTAATCTGTAGAGTCCCACTGA gave a sensor-assay potency score (higher = more potent) of 0.477.

Regarding TATGGTTCTGTATTCATTGAAA, the sensor-assay potency score (higher = more potent) was -1.12.

TACCTGAAACTCTTTATTCTGT had a sensor-assay potency score (higher = more potent) of -0.297.

In the case of TTAGCTTGGAGCTCTTCTGTTT, the sensor-assay potency score (higher = more potent) is -0.684.

Sequence TTCTTCACATAAACCGCCGAGG gave a sensor-assay potency score (higher = more potent) of -1.27.

The sequence TTGAAAACATCAGATATCCAAG yielded a sensor-assay potency score (higher = more potent) of -0.816.

Sequence TAGTAATGAATAAAGAACCACC registered a sensor-assay potency score (higher = more potent) of -0.744.

Sequence TAACACTTGACAGCAGCACTGT came in with a sensor-assay potency score (higher = more potent) of -0.0361.

For the sequence AAACAGGAAAAGATCGTCCTGT, the sensor-assay potency score (higher = more potent) came to 0.479.

As to TAGGATTTGAACCATATGGTTC, the sensor-assay potency score (higher = more potent) was -0.787.
